# Laboratory results as given in PMC11062922 (Nature Chemical Biology, 2023).
# Read-outs that look alike come from different tables or passages of the source.
# Columns and labels:
# PLK4 = details: read-out: apparent Kd, n = 1
# PRKAA2 = details: read-out: apparent Kd, n = 1
substance,measurement,setting,value
Lestaurtinib,potency estimated from few doses,"PLK4; compound concentrations:100 nM and 1000 nM (sheet 'Lestaurtinib' of Supplementary Table 1),run:Lestaurtinib_02768_R1,Plate:MR028",0.0516 µM
same,potency estimated from few doses,"PLK4; compound concentrations:100 nM and 1000 nM (sheet 'Lestaurtinib' of Supplementary Table 1),run:Lestaurtinib_02768_R2,Plate:MR028",0.0616 µM
same,potency estimated from few doses,"PLK4; compound concentrations:100 nM and 1000 nM (sheet 'Lestaurtinib' of Supplementary Table 1),run:Lestaurtinib_02768_R3,Plate:MR028",0.0744 µM
same,potency estimated from few doses,"PLK4; compound concentrations:100 nM and 1000 nM (sheet 'Lestaurtinib' of Supplementary Table 1),run:Lestaurtinib_02795_R1,Plate:MR022",0.0553 µM
same,potency estimated from few doses,"PLK4; compound concentrations:100 nM and 1000 nM (sheet 'Lestaurtinib' of Supplementary Table 1),run:Lestaurtinib_02795_R2,Plate:MR022",0.0634 µM
same,potency estimated from few doses,"PLK4; compound concentrations:100 nM and 1000 nM (sheet 'Lestaurtinib' of Supplementary Table 1),run:Lestaurtinib_02802_R1,Plate:MR029",0.073 µM
same,potency estimated from few doses,"PLK4; compound concentrations:100 nM and 1000 nM (sheet 'Lestaurtinib' of Supplementary Table 1),run:Lestaurtinib_02802_R2,Plate:MR029",0.0834 µM
same,potency estimated from few doses,"PLK4; compound concentrations:100 nM and 1000 nM (sheet 'Lestaurtinib' of Supplementary Table 1),run:Lestaurtinib_02802_R3,Plate:MR029",0.0323 µM
same,potency estimated from few doses,"PLK4; compound concentrations:100 nM and 1000 nM (sheet 'Lestaurtinib' of Supplementary Table 1),run:Lestaurtinib_02896_R1,Plate:MR030",0.0783 µM
same,potency estimated from few doses,"PLK4; compound concentrations:100 nM and 1000 nM (sheet 'Lestaurtinib' of Supplementary Table 1),run:Lestaurtinib_02896_R3,Plate:MR030",0.0806 µM
same,potency estimated from few doses,"PLK4; compound concentrations:100 nM and 1000 nM (sheet 'Lestaurtinib' of Supplementary Table 1),run:Lestaurtinib_03172_R1,Plate:MR031",0.0673 µM
same,potency estimated from few doses,"PLK4; compound concentrations:100 nM and 1000 nM (sheet 'Lestaurtinib' of Supplementary Table 1),run:Lestaurtinib_03172_R3,Plate:MR031",0.0728 µM
same,potency estimated from few doses,"PLK4; compound concentrations:100 nM and 1000 nM (sheet 'Lestaurtinib' of Supplementary Table 1),run:Lestaurtinib_03252_R1,Plate:MR032",0.0648 µM
same,potency estimated from few doses,"PLK4; compound concentrations:100 nM and 1000 nM (sheet 'Lestaurtinib' of Supplementary Table 1),run:Lestaurtinib_03252_R2,Plate:MR032",0.0239 µM
same,potency estimated from few doses,"PLK4; compound concentrations:100 nM and 1000 nM (sheet 'Lestaurtinib' of Supplementary Table 1),run:Lestaurtinib_03260_R2,Plate:MR033",0.0637 µM
same,potency estimated from few doses,"PLK4; compound concentrations:100 nM and 1000 nM (sheet 'Lestaurtinib' of Supplementary Table 1),run:Lestaurtinib_03260_R3,Plate:MR033",0.0785 µM
same,potency estimated from few doses,"PRKAA2; compound concentrations:100 nM and 1000 nM (sheet 'Lestaurtinib' of Supplementary Table 1),run:Lestaurtinib_02339_R1,Plate:MR001",0.963 µM
same,potency estimated from few doses,"PRKAA2; compound concentrations:100 nM and 1000 nM (sheet 'Lestaurtinib' of Supplementary Table 1),run:Lestaurtinib_02339_R3,Plate:MR001",0.953 µM
same,potency estimated from few doses,"PRKAA2; compound concentrations:100 nM and 1000 nM (sheet 'Lestaurtinib' of Supplementary Table 1),run:Lestaurtinib_02364_R1,Plate:MR002",0.713 µM
same,potency estimated from few doses,"PRKAA2; compound concentrations:100 nM and 1000 nM (sheet 'Lestaurtinib' of Supplementary Table 1),run:Lestaurtinib_02364_R2,Plate:MR002",0.541 µM
same,potency estimated from few doses,"PRKAA2; compound concentrations:100 nM and 1000 nM (sheet 'Lestaurtinib' of Supplementary Table 1),run:Lestaurtinib_02364_R3,Plate:MR002",0.553 µM
same,potency estimated from few doses,"PRKAA2; compound concentrations:100 nM and 1000 nM (sheet 'Lestaurtinib' of Supplementary Table 1),run:Lestaurtinib_02367_R1,Plate:MR003",1.32 µM
same,potency estimated from few doses,"PRKAA2; compound concentrations:100 nM and 1000 nM (sheet 'Lestaurtinib' of Supplementary Table 1),run:Lestaurtinib_02367_R3,Plate:MR003",0.892 µM
same,potency estimated from few doses,"PRKAA2; compound concentrations:100 nM and 1000 nM (sheet 'Lestaurtinib' of Supplementary Table 1),run:Lestaurtinib_02381_R1,Plate:MR004",1.4 µM
same,potency estimated from few doses,"PRKAA2; compound concentrations:100 nM and 1000 nM (sheet 'Lestaurtinib' of Supplementary Table 1),run:Lestaurtinib_02381_R2,Plate:MR004",0.954 µM
same,potency estimated from few doses,"PRKAA2; compound concentrations:100 nM and 1000 nM (sheet 'Lestaurtinib' of Supplementary Table 1),run:Lestaurtinib_02381_R3,Plate:MR004",0.761 µM
same,potency estimated from few doses,"PRKAA2; compound concentrations:100 nM and 1000 nM (sheet 'Lestaurtinib' of Supplementary Table 1),run:Lestaurtinib_02407_R1,Plate:MR005",0.755 µM
same,potency estimated from few doses,"PRKAA2; compound concentrations:100 nM and 1000 nM (sheet 'Lestaurtinib' of Supplementary Table 1),run:Lestaurtinib_02407_R3,Plate:MR005",0.722 µM
same,potency estimated from few doses,"PRKAA2; compound concentrations:100 nM and 1000 nM (sheet 'Lestaurtinib' of Supplementary Table 1),run:Lestaurtinib_02422_R3,Plate:MR006",0.0748 µM
same,potency estimated from few doses,"PRKAA2; compound concentrations:100 nM and 1000 nM (sheet 'Lestaurtinib' of Supplementary Table 1),run:Lestaurtinib_02437_R2,Plate:MR007",0.616 µM
same,potency estimated from few doses,"PRKAA2; compound concentrations:100 nM and 1000 nM (sheet 'Lestaurtinib' of Supplementary Table 1),run:Lestaurtinib_02437_R3,Plate:MR007",0.0565 µM
same,potency estimated from few doses,"PRKAA2; compound concentrations:100 nM and 1000 nM (sheet 'Lestaurtinib' of Supplementary Table 1),run:Lestaurtinib_02438_R1,Plate:MR008",0.857 µM
same,potency estimated from few doses,"PRKAA2; compound concentrations:100 nM and 1000 nM (sheet 'Lestaurtinib' of Supplementary Table 1),run:Lestaurtinib_02443_R3,Plate:MR009",0.792 µM
same,potency estimated from few doses,"PRKAA2; compound concentrations:100 nM and 1000 nM (sheet 'Lestaurtinib' of Supplementary Table 1),run:Lestaurtinib_02473_R1,Plate:MR010",0.73 µM
same,potency estimated from few doses,"PRKAA2; compound concentrations:100 nM and 1000 nM (sheet 'Lestaurtinib' of Supplementary Table 1),run:Lestaurtinib_02473_R2,Plate:MR010",0.941 µM
same,potency estimated from few doses,"PRKAA2; compound concentrations:100 nM and 1000 nM (sheet 'Lestaurtinib' of Supplementary Table 1),run:Lestaurtinib_02473_R3,Plate:MR010",0.799 µM
same,potency estimated from few doses,"PRKAA2; compound concentrations:100 nM and 1000 nM (sheet 'Lestaurtinib' of Supplementary Table 1),run:Lestaurtinib_02482_R1,Plate:MR011",0.788 µM
same,potency estimated from few doses,"PRKAA2; compound concentrations:100 nM and 1000 nM (sheet 'Lestaurtinib' of Supplementary Table 1),run:Lestaurtinib_02482_R2,Plate:MR011",0.508 µM
same,potency estimated from few doses,"PRKAA2; compound concentrations:100 nM and 1000 nM (sheet 'Lestaurtinib' of Supplementary Table 1),run:Lestaurtinib_02482_R3,Plate:MR011",0.568 µM
same,potency estimated from few doses,"PRKAA2; compound concentrations:100 nM and 1000 nM (sheet 'Lestaurtinib' of Supplementary Table 1),run:Lestaurtinib_02487_R1,Plate:MR012",0.422 µM
same,potency estimated from few doses,"PRKAA2; compound concentrations:100 nM and 1000 nM (sheet 'Lestaurtinib' of Supplementary Table 1),run:Lestaurtinib_02487_R3,Plate:MR012",0.679 µM
same,potency estimated from few doses,"PRKAA2; compound concentrations:100 nM and 1000 nM (sheet 'Lestaurtinib' of Supplementary Table 1),run:Lestaurtinib_02496_R1,Plate:MR013",0.702 µM
